The text below walks through data of PubChem BioAssay (NCI).

Some test systems named below: DU-145 prostate; K-562 leukemia; MALME-3M melanoma; MDA-MB-231 breast; RXF 393 renal; SF-268 CNS; SF-295 CNS; SF-539 CNS; UACC-257 melanoma; M14 melanoma; HCT-15 colon; HT29 colon; SNB-75 CNS; SNB-19 CNS; U251 CNS; PC-3 prostate; SK-MEL-5 melanoma; UACC-62 melanoma; LOX IMVI melanoma; SK-MEL-28 melanoma.
Common to all, as to test: NCI-60 one-dose screen, 48 h (100 = growth as untreated, 0 = no growth, -100 = all killed)
Common to all, as to conditions: 10 µM unless noted

Compounds without any hit were thinned out: in the full panel of roughly 83,000, 20% have a hit.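 Note: values are percent growth. 100 is the growth of untreated cells, values between 100 and 0 indicate rising inhibition; between -100 and 0 indicates cell death.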 A number with no mark means an inactive call. Calls of active or inactive are those of the source. The calls were made as follows: active = growth percent below 10; inactive = the rest.

`N#Cc1c(-c2ccc(Cl)cc2)nc(NN=Cc2cccc(O)c2)nc1N1CCOCC1`: the growth is 63.4% in the experiment with DU-145 prostate; 45.1% with K-562 leukemia; 104% with MALME-3M melanoma; 95.9% in the experiment on MDA-MB-231 breast; 24.1% in the experiment on RXF 393 renal; 81.9% with SF-268 CNS. Also, the growth in the experiment with SF-295 CNS is 97.1%; in the experiment on SF-539 CNS it was 67.8%; with UACC-257 melanoma it was 86.5%; with M14 melanoma it was 66.6%; with HCT-15 colon it was 44.7%; in the experiment on HT29 colon it was 69.8%. Also, the growth in the experiment with SNB-75 CNS was 46.1%; with SNB-19 CNS, 86.9%; in the experiment on U251 CNS, 61.6%; in the experiment on PC-3 prostate, 63.8%; with SK-MEL-5 melanoma, 76.5%; in the experiment with UACC-62 melanoma it was 94.1%. For the same molecule, the growth was 61.7% in the experiment on LOX IMVI melanoma and 77.1% in the experiment with SK-MEL-28 melanoma.
For the molecule `CNC(=O)c1cc(Oc2ccc3c(c2)sc2nc(-c4cc(OC)c(OC)c(OC)c4)cn23)ccn1`, the growth in the experiment on DU-145 prostate was 75.2%; with K-562 leukemia, 29.3%; with MALME-3M melanoma it was -8.33% (active); in the experiment with MDA-MB-231 breast, 33.8%; in the experiment on RXF 393 renal, 63.2%; in the experiment with SF-268 CNS, 72%. Further, the growth in the experiment on SF-295 CNS is 51%; in the experiment on SF-539 CNS it was 62.8%; in the experiment on UACC-257 melanoma, 49.7%; in the experiment with M14 melanoma, 52%; with HCT-15 colon it was 54.1%; in the experiment on HT29 colon it was 65.3%. For the same molecule, the growth with SNB-75 CNS was 50.3%; with SNB-19 CNS it was 82.2%; in the experiment with U251 CNS it was 61.9%; in the experiment with PC-3 prostate it was 34.3%; in the experiment on SK-MEL-5 melanoma, -13.9% (active); with UACC-62 melanoma, 44.5%. Besides, the growth in the experiment on LOX IMVI melanoma was 58%; with SK-MEL-28 melanoma, 63.5%.
On to `O=C1c2cccnc2C(=O)c2c1c(C(=O)NCCCN1CCCCC1)c1ccccn21`, for which the growth was -94.4% (active) in the experiment with DU-145 prostate; -25.4% (active) with K-562 leukemia; -92.6% (active) with MALME-3M melanoma; -3.12% (active) in the experiment on MDA-MB-231 breast; -39.5% (active) in the experiment with RXF 393 renal; -13% (active) with SF-268 CNS. The growth in the experiment with SF-295 CNS is -13.6% (active); in the experiment with SF-539 CNS, -61.2% (active); in the experiment on UACC-257 melanoma it was -82.8% (active); with M14 melanoma it was -88.1% (active); with HCT-15 colon it was -71.8% (active); with HT29 colon, -1.92% (active). Moreover, the growth in the experiment on SNB-75 CNS was -95.3% (active); with SNB-19 CNS, -72.8% (active); in the experiment on U251 CNS it was -48.4% (active); in the experiment on PC-3 prostate it was -18% (active); with SK-MEL-5 melanoma, -99.5% (active); in the experiment with UACC-62 melanoma, -61.4% (active). The figures for the growth with LOX IMVI melanoma and in the experiment with SK-MEL-28 melanoma were -71.4% (active) and 13.8%, respectively.
For `O=CC1(C2(C=O)c3ccccc3-c3ccccc32)c2ccccc2-c2ccccc21`, the growth in the experiment on DU-145 prostate is -63.3% (active); with K-562 leukemia it was -13.6% (active); with MALME-3M melanoma, -71.8% (active); with MDA-MB-231 breast, -12.5% (active); in the experiment with RXF 393 renal, -61.4% (active); in the experiment on SF-268 CNS, -46.9% (active). Besides, the growth in the experiment with SF-295 CNS was -59.8% (active); with SF-539 CNS it was -64.5% (active); with UACC-257 melanoma it was -76.1% (active); with M14 melanoma, -67.1% (active); in the experiment with HCT-15 colon, -36.4% (active); in the experiment with HT29 colon, -53.9% (active). The growth with SNB-75 CNS was -79.2% (active); with SNB-19 CNS, -83% (active); in the experiment with U251 CNS, -63% (active); in the experiment on PC-3 prostate, -64.5% (active); in the experiment with SK-MEL-5 melanoma, -83.7% (active); in the experiment with UACC-62 melanoma, -61.5% (active). Further, the growth is -61% (active) in the experiment on LOX IMVI melanoma and -38.2% (active) with SK-MEL-28 melanoma.
Take `CCS/C(Nc1ccccc1)=C(\C#N)C(=O)N/N=C/c1ccc(Cl)cc1Cl`: the growth is 20% with DU-145 prostate; 7.35% (active) in the experiment on K-562 leukemia; 38.1% in the experiment with MALME-3M melanoma; 39% with MDA-MB-231 breast; 2.63% (active) in the experiment on RXF 393 renal; 34% with SF-268 CNS. For the same molecule, the growth in the experiment with SF-295 CNS is 17%; in the experiment on SF-539 CNS, 4.25% (active); with UACC-257 melanoma, 51.9%; in the experiment on M14 melanoma, 21%; in the experiment with HCT-15 colon, 19.9%; in the experiment with HT29 colon it was 9.53% (active). Further, the growth is -6.89% (active) in the experiment with SNB-75 CNS; 19.6% with SNB-19 CNS; 19.1% with U251 CNS; 31.5% in the experiment on PC-3 prostate; 12.4% in the experiment on SK-MEL-5 melanoma; 26.6% in the experiment on UACC-62 melanoma. Moreover, the growth was 34.4% in the experiment with LOX IMVI melanoma and 60.5% in the experiment with SK-MEL-28 melanoma.
As to `COc1cc(NC(C)CCCNC(C)C)c2ncccc2c1OC` (stereo not given), the growth with DU-145 prostate was 113%; in the experiment with K-562 leukemia, 104%; in the experiment on MALME-3M melanoma it was 105%; in the experiment with MDA-MB-231 breast, 89%; with RXF 393 renal, 95%; in the experiment on SF-268 CNS, 105%. Also, the growth in the experiment with SF-295 CNS was 99.9%; with SF-539 CNS, 85.6%; with UACC-257 melanoma, 107%; in the experiment on M14 melanoma, 97%; with HCT-15 colon, 99.3%; with HT29 colon, 120%. Besides, the growth is 87.6% in the experiment with SNB-75 CNS; 93% with SNB-19 CNS; 92% in the experiment on U251 CNS; 90.8% in the experiment with PC-3 prostate; 97.9% in the experiment on SK-MEL-5 melanoma; 85% in the experiment with UACC-62 melanoma. In addition, the figures for the growth with LOX IMVI melanoma and in the experiment with SK-MEL-28 melanoma were 83.5% and 108%, respectively.
With `O=C(Cn1cc(CN2CCCCCC2)nn1)Nc1ccc2c(ccn2Cc2ccccc2)c1`, the growth in the experiment on DU-145 prostate was 101%; in the experiment on K-562 leukemia, 79.5%; with MALME-3M melanoma it was 91.1%; in the experiment on MDA-MB-231 breast, 86%; in the experiment with RXF 393 renal it was 91.4%; in the experiment on SF-268 CNS, 93.6%. For the same molecule, the growth was 99.6% in the experiment with SF-295 CNS; 92.6% in the experiment on SF-539 CNS; 101% in the experiment on UACC-257 melanoma; 94.1% with M14 melanoma; 93.3% with HCT-15 colon; 70.5% with HT29 colon. For the same molecule, the growth was 76.1% with SNB-75 CNS; 98.8% with SNB-19 CNS; 80.8% in the experiment with U251 CNS; 82.2% with PC-3 prostate; 87% in the experiment on SK-MEL-5 melanoma; 96.9% in the experiment with UACC-62 melanoma. Moreover, the values for the growth in the experiment with LOX IMVI melanoma and with SK-MEL-28 melanoma were 98.2% and 99.9%, respectively.
`COP(=O)(OC)C(C)(C)CC(=O)CC(C#N)(C#N)C(C#N)C#N`: the growth with DU-145 prostate is 113%; with K-562 leukemia it was 91.1%; in the experiment on MALME-3M melanoma, 96.8%; in the experiment on MDA-MB-231 breast, 100%; in the experiment on RXF 393 renal, 97.8%; in the experiment with SF-268 CNS it was 98%. Besides, the growth is 101% with SF-295 CNS; 102% in the experiment on SF-539 CNS; 103% with UACC-257 melanoma; 96.2% in the experiment on M14 melanoma; 93.3% with HCT-15 colon; 107% with HT29 colon. Moreover, the growth with SNB-75 CNS was 98.2%; in the experiment on SNB-19 CNS, 99.3%; in the experiment with U251 CNS, 97.3%; in the experiment with PC-3 prostate it was 92.5%; in the experiment with SK-MEL-5 melanoma it was 101%; in the experiment on UACC-62 melanoma, 96.1%. Besides, the growth was 100% with LOX IMVI melanoma and 104% in the experiment on SK-MEL-28 melanoma.
